Measurements from PubChem BioAssay AID1159580 (chemical genetic matrix, 2015).
“And” between values parts separate entries of the source, which are not always exact repeats. Equal entries are not always repeated. Among all 5,500 compounds or so, about 2,000 (36%) were called active. Inconclusive results (about 18%) are left out. No stated cut-off is given here; in the data, active means normalized growth mostly below about 0.91 (no sharp cut-off); inconclusive means no clear call, values can overlap the other calls; inactive means mostly above about 0.92. The list shows a part of the results.

Experiment: chemical genetic growth profiling, strain panel (AID 1159580);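 further: tested at 20 µM; growth read once vehicle control cultures reached saturation at 30 °C; 1 = growth at the plate median or of vehicle wells; lower values mean less growth of the strain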
Conditions: growth OD

Measured: normalized growth

Cc1nc2ccccn2c(=O)c1CCN1CCC(C(=O)c2ccc(F)cc2)CC1
inactive: S. cerevisiae deletion strains, locus YJR075W, strain HOC1, hits give low values 0.974 and 1.01 | S. cerevisiae deletion strains, locus YKL009W, strain mrt4, hits give low values 1.01 | S. cerevisiae deletion strains, locus YKL068W, hits give low values 1 | S. cerevisiae deletion strains, locus YKL085W, strain MDH1 (second series), hits give low values 1.03 | S. cerevisiae deletion strains, locus YKL085W, strain MDH1, hits give low values 1.03 | S. cerevisiae deletion strains, locus YKL160W, strain elf1, hits give low values 0.991 | S. cerevisiae deletion strains, locus YKL190W, strain CNB1, hits give low values 1.02 | S. cerevisiae deletion strains, locus YKR001C, strain vps1, hits give low values 0.995 | S. cerevisiae deletion strains, locus YKR026C, strain gcn3, hits give low values 0.98 | S. cerevisiae deletion strains, locus YKR091W, strain srl3, hits give low values 0.994 | S. cerevisiae deletion strains, locus YLL001W, strain dnm1, hits give low values 0.997 | S. cerevisiae deletion strains, locus YLL026W, hits give low values 0.989 | S. cerevisiae deletion strains, locus YLL041C, strain sdh2, hits give low values 0.991 | S. cerevisiae deletion strains, locus YLR027C, strain aat2, hits give low values 1 | S. cerevisiae deletion strains, locus YLR039C, strain RIC1, hits give low values 1.03 | S. cerevisiae deletion strains, locus YLR058C, strain SHM2, hits give low values 1.02 | S. cerevisiae deletion strains, locus YLR102C, strain apc9, hits give low values 0.993 | S. cerevisiae deletion strains, locus YLR113W, strain HOG1, hits give low values 1.01 | S. cerevisiae deletion strains, locus YLR221C, strain rsa3, hits give low values 1 | S. cerevisiae deletion strains, locus YLR258W, strain gsy2, hits give low values 0.986 | S. cerevisiae deletion strains, locus YLR262C, strain YPT6 (second series), hits give low values 0.954 | S. cerevisiae deletion strains, locus YLR262C, strain YPT6, hits give low values 1.05 | S. cerevisiae deletion strains, locus YLR268W, strain sec22, hits give low values 0.995 | S. cerevisiae deletion strains, locus YLR320W, strain mms22, hits give low values 1 | S. cerevisiae deletion strains, locus YLR330W, strain CHS5, hits give low values 1.02 | S. cerevisiae deletion strains, locus YLR342W, strain FKS1 (second series), hits give low values 0.988 | S. cerevisiae deletion strains, locus YLR342W, strain FKS1, hits give low values 0.988 | S. cerevisiae deletion strains, locus YLR357W, strain rsc2, hits give low values 0.924 | S. cerevisiae deletion strains, locus YLR370C, strain arc18, hits give low values 0.991 | S. cerevisiae deletion strains, locus YLR371W, strain rom2, hits give low values 0.989 | S. cerevisiae deletion strains, locus YLR384C, strain iki3, hits give low values 0.985 | S. cerevisiae deletion strains, locus YLR418C, strain cdc73, hits give low values 1.01 | S. cerevisiae deletion strains, locus YML016C, strain PPZ1, hits give low values 1.02 | S. cerevisiae deletion strains, locus YML032C, strain rad52, hits give low values 0.985 | S. cerevisiae deletion strains, locus YML120C, strain ndi1, hits give low values 1 | S. cerevisiae deletion strains, locus YML124C, strain tub3, hits give low values 0.995 | S. cerevisiae deletion strains, locus YMR058W, strain fet3, hits give low values 1 | S. cerevisiae deletion strains, locus YMR078C, strain ctf18, hits give low values 0.994 | S. cerevisiae deletion strains, locus YMR125W, strain sto1, hits give low values 0.962 | S. cerevisiae deletion strains, locus YMR129W, hits give low values 0.998 | S. cerevisiae deletion strains, locus YMR205C, strain PFK2, hits give low values 0.985 | S. cerevisiae deletion strains, locus YMR223W, strain ubp8, hits give low values 0.966 | S. cerevisiae deletion strains, locus YMR231W, strain pep5, hits give low values 0.977 | S. cerevisiae deletion strains, locus YMR307W, strain GAS1, hits give low values 1.01 and 1 | S. cerevisiae deletion strains, locus YNL067W, strain RPL9B, hits give low values 1.04 | S. cerevisiae deletion strains, locus YNL071W, strain lat1, hits give low values 0.993 | S. cerevisiae deletion strains, locus YNL128W, strain TEP1, hits give low values 1.02 and 1.01 | S. cerevisiae deletion strains, locus YNL153C, strain GIM3, hits give low values 1.06 | S. cerevisiae deletion strains, locus YNL175C, strain NOP13, hits give low values 1.01 | S. cerevisiae deletion strains, locus YNL183C, strain NPR1, hits give low values 0.979 | S. cerevisiae deletion strains, locus YNL197C, strain WHI3, hits give low values 1.03 | S. cerevisiae deletion strains, locus YNL209W, strain ssb2, hits give low values 0.994 | S. cerevisiae deletion strains, locus YNL224C, strain SQS1, hits give low values 1.01 | S. cerevisiae deletion strains, locus YNL233W, strain BNI4, hits give low values 1.03 | S. cerevisiae deletion strains, locus YNL248C, strain rpa49, hits give low values 0.979 | S. cerevisiae deletion strains, locus YNL250W, strain rad50, hits give low values 0.999 | S. cerevisiae deletion strains, locus YNL271C, strain bni1, hits give low values 0.977 | S. cerevisiae deletion strains, locus YNL298W, strain CLA4, hits give low values 0.987 | S. cerevisiae deletion strains, locus YNL307C, strain MCK1, hits give low values 0.987 | S. cerevisiae deletion strains, locus YNL322C, strain KRE1 (second series), hits give low values 0.966 | S. cerevisiae deletion strains, locus YNL322C, strain KRE1, hits give low values 1.02 and 1.01 | S. cerevisiae deletion strains, locus YNR049C, strain mso1, hits give low values 0.995 | S. cerevisiae deletion strains, locus YNR052C, strain pop2, hits give low values 0.974 | S. cerevisiae deletion strains, locus YOL006C, strain TOP1, hits give low values 1.09 | S. cerevisiae deletion strains, locus YOL012C, strain htz1 1.02 | S. cerevisiae deletion strains, locus YOL147C, strain pex11, hits give low values 0.997 | S. cerevisiae deletion strains, locus YOR001W, strain rrp6, hits give low values 1.01 | S. cerevisiae deletion strains, locus YOR061W, strain CKA2, hits give low values 1.02 | S. cerevisiae deletion strains, locus YOR069W, strain VPS5, hits give low values 1.02 | S. cerevisiae deletion strains, locus YOR070C, strain gyp1, hits give low values 0.988 | S. cerevisiae deletion strains, locus YOR080W, strain dia2, hits give low values 0.981 | S. cerevisiae deletion strains, locus YOR083W, strain WHI5 (second series), hits give low values 1.02 | S. cerevisiae deletion strains, locus YOR083W, strain WHI5, hits give low values 0.946 | S. cerevisiae deletion strains, locus YOR106W, strain vam3, hits give low values 0.994 | S. cerevisiae deletion strains, locus YOR136W, strain idh2, hits give low values 0.996 | S. cerevisiae deletion strains, locus YOR144C, strain elg1, hits give low values 0.997 | S. cerevisiae deletion strains, locus YOR184W, strain ser1, hits give low values 0.988 | S. cerevisiae deletion strains, locus YOR231W, strain MKK1, hits give low values 1.04 | S. cerevisiae deletion strains, locus YOR265W, strain rbl2, hits give low values 0.989 | S. cerevisiae deletion strains, locus YOR270C, strain vph1, hits give low values 1.01 | S. cerevisiae deletion strains, locus YOR290C, strain snf2, hits give low values 0.989 | S. cerevisiae deletion strains, locus YOR316C, strain cot1, hits give low values 0.999 | S. cerevisiae deletion strains, locus YPL051W, strain arl3, hits give low values 0.987 | S. cerevisiae deletion strains, locus YPL055C, strain LGE1, hits give low values 1.09 | S. cerevisiae deletion strains, locus YPL078C, strain atp4, hits give low values 0.989 | S. cerevisiae deletion strains, locus YPL106C, strain sse1, hits give low values 0.963 | S. cerevisiae deletion strains, locus YPL240C, strain hsp82, hits give low values 0.983 | S. cerevisiae deletion strains, locus YPL241C, strain CIN2, hits give low values 1.02 | S. cerevisiae deletion strains, locus YPL256C, strain CLN2, hits give low values 1.05 | S. cerevisiae deletion strains, locus YPR119W, strain clb2, hits give low values 1 | S. cerevisiae deletion strains, locus YPR141C, strain kar3, hits give low values 1 | S. cerevisiae deletion strains, locus YPR163C, strain tif3, hits give low values 0.992 | S. cerevisiae deletion strains, locus YPR167C, strain met16, hits give low values 0.991 | S. cerevisiae deletion strains, strain wtn01, hits give low values 1.02 | S. cerevisiae strains, strain wild type, hits give low values 1.01
